Screening data deposited in PubChem by several laboratories.
Rows were chosen to be rich in hits. Some 5.2% of all compounds tested hit in one or more screens of this group.
CR mimetic SO = lowers age-related superoxide in aged yeast cells | S. cerevisiae aged cells, superoxide DHE fluorescence; hits give low values | superoxide response (% of plate mean), % at 10 µM | 330,000 tested, 0.18% active | AID 2690;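 active = superoxide response under a set limit, about three screen SD below normal, cut at about 65% in these data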;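 also: yeast aged for seven days with compound at 30 °C before DHE staining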
APOBEC3G inh = APOBEC3G (human) deaminase inhibition | Q9HC16 | recombinant A3G, ssDNA deamination FAM/TAMRA fluorescence | 330,000 tested, 0.28% active | inhibition, % at 20 µM;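 active = inhibition of at least 40% at 20 µM, with no more than 30% in the related APOBEC3A deaminase screen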
CendR NRP1 mod = NRP-1/CendR interaction modulation | O14786 | FAM-RPARPAR peptide binding to NRP-1, fluorescence polarization | inhibition, % at 25 µM | 360,000 tested, 0.85% active;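 active = inhibition or corrected inhibition above about 18%, plus a signal ratio from 0.5 to 1.5, limit read from the data, passing the limit was not always enough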
Target sequence (O14786 whole entry, looked up): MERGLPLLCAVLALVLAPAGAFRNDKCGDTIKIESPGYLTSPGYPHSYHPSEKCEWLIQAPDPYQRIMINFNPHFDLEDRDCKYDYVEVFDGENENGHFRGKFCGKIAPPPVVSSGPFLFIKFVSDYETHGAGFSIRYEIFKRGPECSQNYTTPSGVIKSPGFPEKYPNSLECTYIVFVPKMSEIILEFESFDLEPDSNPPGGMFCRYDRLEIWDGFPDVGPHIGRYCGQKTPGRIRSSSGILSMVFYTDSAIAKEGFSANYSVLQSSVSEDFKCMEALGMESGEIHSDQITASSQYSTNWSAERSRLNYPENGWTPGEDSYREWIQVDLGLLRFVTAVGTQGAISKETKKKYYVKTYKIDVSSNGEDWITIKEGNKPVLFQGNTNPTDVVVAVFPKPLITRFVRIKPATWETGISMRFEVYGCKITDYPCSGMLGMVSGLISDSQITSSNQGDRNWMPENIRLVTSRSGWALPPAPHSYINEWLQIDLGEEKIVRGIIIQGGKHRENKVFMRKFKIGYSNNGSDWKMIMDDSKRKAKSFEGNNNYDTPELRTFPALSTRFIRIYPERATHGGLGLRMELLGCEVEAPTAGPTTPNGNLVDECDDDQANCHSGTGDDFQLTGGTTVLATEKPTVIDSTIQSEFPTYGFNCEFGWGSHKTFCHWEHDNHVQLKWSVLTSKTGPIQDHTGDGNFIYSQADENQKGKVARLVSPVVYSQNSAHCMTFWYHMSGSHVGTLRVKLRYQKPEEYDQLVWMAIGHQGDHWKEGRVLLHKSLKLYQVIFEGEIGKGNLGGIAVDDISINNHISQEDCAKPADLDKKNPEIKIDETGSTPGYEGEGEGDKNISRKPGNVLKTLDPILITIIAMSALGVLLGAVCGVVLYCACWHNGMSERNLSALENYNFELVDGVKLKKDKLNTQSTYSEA
ALR inh = blocks human ALR sulfhydryl oxidase activity; P55789; purified ALR, DTT oxidation, H2O2 HRP-luminol luminescence; inhibition, % (concentration not given with the values); 290,000 tested, 3.8% active;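 active = mean replicate inhibition above about 79%, with every replicate also reaching it, limit read from the data; inconclusive = only one of the two criteria met; inactive = mean below limit and not every replicate reaching it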
PfM18AAP inh = blocks P. falciparum M18 aspartyl aminopeptidase. recombinant PfM18AAP, H-Glu-NHMec fluorogenic cleavage. 290,000 tested, 1.2% active. inhibition, % at 7.35 µM;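 active = inhibition above the campaign mean inhibition over all tested compounds plus 3 SD, cut at about 28% in these data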
APOBEC3A inh = blocks human APOBEC3A ssDNA deamination | inhibition, % at 20 µM | AID 493011 | 330,000 tested, 0.41% active | P31941 | recombinant A3A, FAM/TAMRA ssDNA deamination fluorescence;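 active = at least 40% inhibition at 20 µM here, with at most 30% in a related deaminase screen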
A number is an active result.

How did CCC(=O)Nc1nn(CC(C)C)c2nc3ccc(C)cc3cc12 do in these assays?
CR mimetic SO: inactive; APOBEC3G inh: inactive; CendR NRP1 mod: inactive; ALR inh: inactive; PfM18AAP inh: inactive; APOBEC3A inh: inactive

What do the screens show for `O=C(O)c1cccc(N/N=C/c2cc(Br)cc(Br)c2O)c1`?
CR mimetic SO: inactive; APOBEC3G inh: inactive; CendR NRP1 mod: inactive; ALR inh: 98.4; PfM18AAP inh: inactive; APOBEC3A inh: inactive

How did CC(c1ccccc1F)n1cc(C(=O)NCc2ccncc2)nn1 (stereo not drawn) do in these assays?
CR mimetic SO: inactive; APOBEC3G inh: inactive; CendR NRP1 mod: inactive; ALR inh: inactive; PfM18AAP inh: inactive; APOBEC3A inh: inactive

How did COc1cc(N)c2ncccc2c1OC do in these assays?
CendR NRP1 mod: inactive

What do the screens show for `CC(C(=O)NCC1CCCCC1)N(C)CC(=O)Nc1ccc(N2CCOCC2)cc1` (stereo not drawn)?
CR mimetic SO: inactive; APOBEC3G inh: inactive; CendR NRP1 mod: inactive; ALR inh: 92; PfM18AAP inh: inactive; APOBEC3A inh: inactive

What do the screens show for `CN(C)CCCN1c2ccccc2Sc2ccc(C(F)(F)F)cc21`?
CR mimetic SO: inactive; APOBEC3G inh: inactive; CendR NRP1 mod: inactive; ALR inh: 98; PfM18AAP inh: inactive; APOBEC3A inh: inactive

What do the screens show for `CC(=O)N1CCN(c2ccc(Nc3nc(C)nc4c3oc3ccccc34)cc2)CC1`?
CR mimetic SO: inactive; APOBEC3G inh: inactive; CendR NRP1 mod: inactive; ALR inh: 96.2; APOBEC3A inh: inactive

What do the screens show for `CC1CN(S(=O)(=O)c2cccc(C(=O)Nc3ccccc3N3CCCC3)c2)CC(C)O1` (stereo not drawn)?
CR mimetic SO: inactive; APOBEC3G inh: inactive; CendR NRP1 mod: inactive; ALR inh: 97; APOBEC3A inh: inactive

How did COc1ccc([N+](=O)[O-])cc1NC(=O)CSc1nc(C)cc(C)n1 do in these assays?
CR mimetic SO: inactive; APOBEC3G inh: inactive; CendR NRP1 mod: inactive; PfM18AAP inh: 30; APOBEC3A inh: inactive

How did CCCCN(C)C(=O)c1sc(=O)n(CC(=O)c2ccccc2OC)c1C do in these assays?
CendR NRP1 mod: inactive

Results for O=C(CSC1=NCCS1)Nc1nc2c(s1)CCCC2 ?
CR mimetic SO: inactive; APOBEC3G inh: inactive; CendR NRP1 mod: inactive; ALR inh: 98.5; PfM18AAP inh: inactive; APOBEC3A inh: inactive

How did CC(=O)N1CCC2(CC1)NC(=O)N(c1ccccc1)N2 do in these assays?
CR mimetic SO: inactive; APOBEC3G inh: inactive; CendR NRP1 mod: inactive; ALR inh: 98; PfM18AAP inh: inactive; APOBEC3A inh: inactive

What do the screens show for `Nn1cnnc1N/N=C/c1cc(Br)cc(Br)c1O`?
CR mimetic SO: inactive; APOBEC3G inh: inactive; CendR NRP1 mod: inactive; ALR inh: inactive; PfM18AAP inh: 52; APOBEC3A inh: inactive

What do the screens show for `O=C1NC(=O)/C(=C/c2ccco2)N1`?
CR mimetic SO: inactive; APOBEC3G inh: inactive; CendR NRP1 mod: 25; ALR inh: inactive; APOBEC3A inh: inactive

Results for COc1ccc(/C=N/Nc2nc(N3CCCC3)nc(N3CCCC3)n2)cc1 ?
CR mimetic SO: inactive; CendR NRP1 mod: inactive; ALR inh: inactive; PfM18AAP inh: inactive

How did c1coc(CSSCc2ccco2)c1 do in these assays?
CR mimetic SO: inactive; APOBEC3G inh: inactive; CendR NRP1 mod: inactive; ALR inh: 98; APOBEC3A inh: inactive

What do the screens show for `O=C(c1ccccc1)c1ccc(C(=O)N2CCN(c3ccccc3Cl)CC2)cc1`?
CR mimetic SO: inactive; APOBEC3G inh: inactive; CendR NRP1 mod: inactive; ALR inh: inactive; APOBEC3A inh: inactive

What do the screens show for `O=C(O)CC/C(=N\Nc1ccc(S(=O)(=O)N2CCCC2)cc1[N+](=O)[O-])c1cccs1`?
CendR NRP1 mod: inactive; PfM18AAP inh: inactive

Results for c1ccc(-c2nc(-c3ccco3)cs2)nc1 ?
CR mimetic SO: inactive; APOBEC3G inh: inactive; CendR NRP1 mod: inactive; ALR inh: 98; PfM18AAP inh: inactive; APOBEC3A inh: inactive

How did CCn1c(=O)cc(SCC(=O)NCc2ccc(C)o2)c2ccccc21 do in these assays?
CR mimetic SO: inactive; APOBEC3G inh: inactive; CendR NRP1 mod: inactive; ALR inh: 98; PfM18AAP inh: inactive; APOBEC3A inh: inactive

What do the screens show for `Cc1c(C(=O)O)cccc1-c1ccc(/C=N/Nc2ccc(Br)cc2)o1`?
CR mimetic SO: inactive; APOBEC3G inh: inactive; CendR NRP1 mod: inactive; ALR inh: 99.6; PfM18AAP inh: inactive; APOBEC3A inh: inactive

Results for COC(=O)c1cc(=O)nc2sc(-c3cccs3)nn12 ?
CR mimetic SO: inactive; APOBEC3G inh: inactive; CendR NRP1 mod: inactive; ALR inh: inactive; PfM18AAP inh: inactive; APOBEC3A inh: inactive

How did O=C(c1ccccc1)C1CCN(C(=O)C2CCC(=O)N(Cc3cccc(F)c3)C2)CC1 (stereo not drawn) do in these assays?
APOBEC3G inh: inactive; CendR NRP1 mod: inactive; PfM18AAP inh: inactive; APOBEC3A inh: inactive

How did CSc1ccc(CNc2ccccc2)cc1 do in these assays?
CR mimetic SO: inactive; APOBEC3G inh: inactive; ALR inh: 90; PfM18AAP inh: inactive; APOBEC3A inh: inactive

Results for Cc1cc(-c2ccc(/C=N/n3cnnc3)o2)ccc1Cl ?
CR mimetic SO: inactive; APOBEC3G inh: inactive; CendR NRP1 mod: inactive; ALR inh: inactive; PfM18AAP inh: inactive; APOBEC3A inh: inactive

What do the screens show for `Cc1ccc(C(=O)N2CCN(C34CC5CC(CC(C5)C3)C4)CC2)o1`?
CR mimetic SO: inactive; APOBEC3G inh: inactive; CendR NRP1 mod: 24.8; ALR inh: inactive; PfM18AAP inh: inactive; APOBEC3A inh: inactive

Results for Cc1oc(-c2ccccc2F)nc1CSCC(=O)NCc1ccc2c(c1)OCO2 ?
CR mimetic SO: inactive; APOBEC3G inh: inactive; CendR NRP1 mod: inactive; ALR inh: 97.9; PfM18AAP inh: inactive; APOBEC3A inh: inactive

How did O=[N+]([O-])c1ccccc1N/N=C/c1c[nH]c2ccccc12 do in these assays?
CR mimetic SO: inactive; APOBEC3G inh: inactive; CendR NRP1 mod: inactive; ALR inh: inactive; PfM18AAP inh: inactive; APOBEC3A inh: inactive

What do the screens show for `COc1cc(C(=O)NNC(=O)CSc2nnc3ccccn23)cc(OC)c1OC`?
CR mimetic SO: inactive; APOBEC3G inh: inactive; CendR NRP1 mod: inactive; ALR inh: inactive; APOBEC3A inh: inactive
